# Structures can show the parent of a compound that is named as a salt.
# System: Danio rerio larvae (5 dpf)
# Assay: combined optomotor response (time in upper well half, down vs up moving lines, periods 7-14) minus DMSO control (percentage points); higher = stronger optomotor response than DMSO larvae
# Conditions: 10 µM; exposure time: 3 h pre-incubation + 3 h imaging
# Procedure: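 Wild-type 5 dpf zebrafish larvae (n=48 per drug, 96-well plates, 28.5 °C) were exposed to Tocris FDA-approved library compounds at 10 µM (0.1% DMSO) for 3 h before and 3 h during imaging. Images were taken every 6 s during visual and acoustic stimuli, and larvae were tracked with Z-LaP Tracker. Each measure is the treated-group mean minus the DMSO control mean (n=844), in percentage points. This mapping covers compounds with 5-character plate codes.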
row,Compound,combined optomotor response
1,CCCc1nn(C)c2c(=O)[nH]c(-c3cc(S(=O)(=O)N4CCN(C)CC4)ccc3OCC)nc12 [Sildenafil citrate],-0.855
2,Clc1ccc2nsnc2c1NC1=NCCN1 [Tizanidine hydrochloride],1.65
3,CC(=O)Oc1cc2c(s1)CCN(C(C(=O)C1CC1)c1ccccc1F)C2 (stereo unspecified) [Prasugrel],6.75
4,O=C1CCc2ccc(OCCCCN3CCN(c4cccc(Cl)c4Cl)CC3)cc2N1 [Aripiprazole],1.74
5,CCCCCCCN(CC)CCCC(O)c1ccc(NS(C)(=O)=O)cc1 (stereo unspecified) [Ibutilide hemifumarate],5.81
6,CC[C@H]1OC(=O)[C@H](C)[C@@H](O[C@H]2C[C@@](C)(OC)[C@@H](O)[C@H](C)O2)[C@H](C)[C@@H](O[C@@H]2O[C@H](C)C[C@H](N(C)C)[C@H]2O)[C@](C)(O)C[C@@H](C)CN(C)[C@H](C)[C@@H](O)[C@]1(C)O [Azithromycin],-4.55
7,CC(=O)Nc1ccc(O)cc1 [Acetaminophen],0.558
8,CC(C)OC(=O)C(C)(C)Oc1ccc(C(=O)c2ccc(Cl)cc2)cc1 [Fenofibrate],2.45
9,NC(=O)OCC(COC(N)=O)c1ccccc1 [Felbamate],-0.92
10,OCc1cc(C(O)CNCCCCCCOCCCCc2ccccc2)ccc1O (stereo unspecified) [Salmeterol xinafoate],0.619
11,COCCc1ccc(OCC(O)CNC(C)C)cc1 (stereo unspecified) [Metoprolol tartrate],1.91
12,N#Cc1ccc2[nH]cc(CCCCN3CCN(c4ccc5oc(C(N)=O)cc5c4)CC3)c2c1 [Vilazodone hydrochloride],-6.69
13,C#CCN[C@@H]1CCc2ccccc21 [Rasagiline mesylate],6.3
14,OC(c1cc(C(F)(F)F)nc2c(C(F)(F)F)cccc12)C1CCCCN1 (stereo unspecified) [Mefloquine hydrochloride],-2.6
15,N#C[C@@H]1C[C@@H]2C[C@@H]2N1C(=O)[C@@H](N)C12CC3CC(CC(O)(C3)C1)C2 [Saxagliptin hydrochloride],-2.67
16,CNS(=O)(=O)Cc1ccc2[nH]cc(CCN(C)C)c2c1 [Sumatriptan succinate],-0.931
17,CC(C)COCC(CN(Cc1ccccc1)c1ccccc1)N1CCCC1 (stereo unspecified) [Bepridil hydrochloride],8.48
18,OCCN1C[C@H](O)[C@@H](O)[C@H](O)[C@H]1CO [Miglitol],5.48

row,Compound,combined optomotor response
1,COc1ccccc1Oc1c(NS(=O)(=O)c2ccc(C(C)(C)C)cc2)nc(-c2ncccn2)nc1OCCO [Bosentan],1.31
2,COc1cc(N)c(Cl)cc1C(=O)NC1CCN(CCCOc2ccc(F)cc2)CC1OC (stereo unspecified) [Cisapride],4.72
3,CCc1nc(N)nc(N)c1-c1ccc(Cl)cc1 [Pyrimethamine],7.22
4,O=c1n(CCCN2CCN(c3cccc(Cl)c3)CC2)nc2ccccn12 [Trazodone hydrochloride],2.35
5,CNCc1ccc(-c2[nH]c3cc(F)cc4c3c2CCNC4=O)cc1 [Rucaparib camsylate],4.21
6,Cc1cc2c(s1)Nc1ccccc1N=C2N1CCN(C)CC1 [Olanzapine],8.87
7,CN(C)CCc1c[nH]c2ccc(C[C@H]3COC(=O)N3)cc12 [Zolmitriptan],5.82
8,C[C@H]1O[C@H](O[C@H]2[C@H](O)[C@@H](O)[C@@H](O[C@H]3[C@H](O)[C@@H](O)C(O)O[C@@H]3CO)O[C@@H]2CO)[C@H](O)[C@@H](O)[C@@H]1N[C@H]1C=C(CO)[C@@H](O)[C@H](O)[C@H]1O (stereo partly specified) [Acarbose],3.82
9,CC(C)(C(=O)O)c1ccc(C(O)CCCN2CCC(C(O)(c3ccccc3)c3ccccc3)CC2)cc1 (stereo unspecified) [Fexofenadine hydrochloride],3.85
10,COc1ccccc1OCC(O)CN1CCN(CC(=O)Nc2c(C)cccc2C)CC1 (stereo unspecified) [Ranolazine dihydrochloride],10.9
11,COc1cc2nccc(Oc3ccc(NC(=O)C4(C(=O)Nc5ccc(F)cc5)CC4)cc3)c2cc1OC,0.162
12,CN[C@H]1CC[C@@H](c2ccc(Cl)c(Cl)c2)c2ccccc21 [Sertraline hydrochloride],-6.63
13,COc1cc([C@@H]2c3cc4c(cc3[C@@H](O[C@@H]3O[C@@H]5CO[C@@H](C)O[C@H]5[C@H](O)[C@H]3O)[C@H]3COC(=O)[C@H]23)OCO4)cc(OC)c1O [Etoposide],4.51
14,CN(C)C(=N)NC(=N)N [Metformin hydrochloride],8.63
15,CCCC1O[C@@H]2C[C@H]3[C@@H]4CCC5=CC(=O)C=C[C@]5(C)[C@H]4[C@@H](O)C[C@]3(C)[C@]2(C(=O)CO)O1 (stereo partly specified) [Budesonide],2.27
16,NS(=O)(=O)c1cc2c(cc1Cl)NC(C1CC3C=CC1C3)NS2(=O)=O (stereo unspecified) [Cyclothiazide],0.296
17,O=C(O)C[C@H](O)C[C@H](O)/C=C/c1c(C2CC2)nc2ccccc2c1-c1ccc(F)cc1 [Pitavastatin calcium],8.14
18,CNC(=O)c1cc(Oc2ccc(NC(=O)Nc3ccc(Cl)c(C(F)(F)F)c3)cc2)ccn1 [Sorafenib],-1.64
